Jurkat NFkB inh = inhibitors of induced NF-kB luciferase reporter, primary screen, TCR NF-kB activation inhibitor project, cell-based, luminescence, uHTS | inhibition, % at 4 µM | 0.53% of 330,000 active | Jurkat, PMA/ionomycin-induced NF-kB luciferase reporter; in the data active means inhibition above about 50%
aSyn UTR inh = MLPCN primary screen, SNCA 5' untranslated region; inhibition, % (tested at 7.5 µM); 0.82% of 300,000 active; alpha-synuclein 5'UTR reporter, inhibitor activity; AID 1813, 2009; in the data active means inhibition above about 60%; inconclusive means no clear call, values can overlap the other calls;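 further: H4 neuroglioblastoma cells stably carrying SNCA 5'UTR luciferase fusion; 0% = DMSO wells and 100% = positive control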
KLF5 inh = KLF5 expression inhibitors, primary screen, DLD-1 cells, luminescence | inhibition, % at 5 µM | 0.23% of 290,000 active | AID 1700, 2009 | DLD-1 KLF5 promoter-luciferase reporter;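 active means inhibition above a per-plate limit of that plate's mean compound inhibition plus 3 SD, cut at about 60% in these data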;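 further: 0% = DMSO wells and 100% = LY294002 at 200 µM; higher means less KLF5 promoter-driven luciferase light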
697 NFkB inh = inhibitors of PMA/ionomycin-induced NF-kB reporter, 697 cells, primary screen, B-cell NF-kB inhibitor project, cell-based, luminescence, uHTS; 697 B-cell NF-kB luciferase reporter, 16 h; inhibition, % at 4 µM; 0.33% of 330,000 active; in the data active means inhibition above about 35%
Gli-Sufu block = Gli-Sufu pathway antagonists, primary screen, luciferase luminescence, Sufu-KO-LIGHT cells, uHTS; inhibition, % at 5 µM; Sufu-KO-LIGHT fibroblasts, Gli luciferase reporter luminescence; 0.74% of 340,000 active;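 active means inhibition above about 55%, limit read from the data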;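 further: 0% = DMSO-treated cells and 100% = wells with medium but no cells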
Mdm2-MdmX inh = inhibitors of human Mdm2-MdmX association, primary screen, cell-based, luminescence, split luciferase, SaOS-2, uHTS | Protein Mdm4 (Homo sapiens) + E3 ubiquitin-protein ligase Mdm2 (Homo sapiens), … | SaOS-2 split-luciferase Mdm2/MdmX complementation | inhibition, % at 8 µM | 3% of 330,000 active;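 active means inhibition of at least 50% at 8 µM in the primary screen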
Target sequence (O15151 whole entry, looked up): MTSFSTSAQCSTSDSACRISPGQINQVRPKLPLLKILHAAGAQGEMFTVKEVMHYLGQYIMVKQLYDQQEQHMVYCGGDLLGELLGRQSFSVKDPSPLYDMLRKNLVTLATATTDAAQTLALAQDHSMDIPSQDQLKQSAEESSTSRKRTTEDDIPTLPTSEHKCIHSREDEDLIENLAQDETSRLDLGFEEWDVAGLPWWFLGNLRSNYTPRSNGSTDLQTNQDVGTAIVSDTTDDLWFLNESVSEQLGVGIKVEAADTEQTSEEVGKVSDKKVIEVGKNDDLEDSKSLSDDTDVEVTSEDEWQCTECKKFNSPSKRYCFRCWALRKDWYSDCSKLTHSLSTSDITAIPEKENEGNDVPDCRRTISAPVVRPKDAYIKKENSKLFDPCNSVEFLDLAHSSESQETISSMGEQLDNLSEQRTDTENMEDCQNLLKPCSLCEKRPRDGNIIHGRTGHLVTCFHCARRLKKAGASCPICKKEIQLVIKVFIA
Target sequence (Q00987 whole entry, looked up): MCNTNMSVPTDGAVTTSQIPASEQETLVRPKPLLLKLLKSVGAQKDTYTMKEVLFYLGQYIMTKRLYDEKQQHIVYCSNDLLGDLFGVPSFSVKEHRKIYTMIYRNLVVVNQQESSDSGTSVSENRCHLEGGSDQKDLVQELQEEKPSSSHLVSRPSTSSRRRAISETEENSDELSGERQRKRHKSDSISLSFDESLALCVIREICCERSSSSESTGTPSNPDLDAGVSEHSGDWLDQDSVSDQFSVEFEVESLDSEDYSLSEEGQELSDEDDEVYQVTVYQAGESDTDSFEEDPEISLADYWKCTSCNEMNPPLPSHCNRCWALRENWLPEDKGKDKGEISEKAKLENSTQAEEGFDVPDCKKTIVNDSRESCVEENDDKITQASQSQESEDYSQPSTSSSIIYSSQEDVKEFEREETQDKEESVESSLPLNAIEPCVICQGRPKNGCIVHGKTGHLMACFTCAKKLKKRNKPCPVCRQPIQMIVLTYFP
Jurkat NFkB conf = PMA/ionomycin-induced NF-kB reporter inhibitors, Jurkat retest, confirmation, T-cell NF-kB inhibitor project, cell-based, luminescence, single concentration; shares compounds with Jurkat NFkB inh; Jurkat NF-kB luciferase, 16 h; inhibition, % at 4 µM; 27% of 2,700 active; AID 435020, 2010;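 active means inhibition reaching about 45% at 4 µM in either replicate, limit read from the data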;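 further: plate controls were PMA/ionomycin stimulated DMSO wells for no effect and unstimulated DMSO wells for full effect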
* marks the source's active call; other numbers are inactive results; ? = inconclusive; · = no result given. Rows were chosen to be rich in hits. Some 4.1% of all compounds tested hit in one or more screens of this group.

SMILES	Jurkat NFkB inh	aSyn UTR inh	KLF5 inh	697 NFkB inh	Gli-Sufu block	Mdm2-MdmX inh	Jurkat NFkB conf
CC(C)c1ccc(S(=O)(=O)c2nnn3c2nc(N2CCCCC2)c2ccccc23)cc1	6	26	-48	-8	2	6	·
CC1C(=O)N2CCCc3cc(S(=O)(=O)NCc4ccccc4Cl)cc1c32 (stereo not given)	-7	11	-19	6	8	22	·
Cc1ccc(S(=O)(=O)Nc2csc(C)c2C(=O)O)cc1	-15	11	-18	-5	-31	17	·
COc1ccc(NC(=O)c2cccc(NC(=O)c3ccccc3)c2)cc1	-39	-38	-47	-37	1	-11	·
C/C(=N\NC(=O)C(O)c1ccccc1)c1ccc(Br)s1 (stereo not given)	-7	-26	-5	-9	6	11	·
O=C(CN1C(=O)C(=O)N(Cc2ccccc2)C1=O)Nc1ccc(F)c(Cl)c1	4	5	0	14	-12	-42	·
CCc1cccc(OCC(=O)Nc2ccc(C)c(S(=O)(=O)N3CCCCCC3)c2)c1	4	12	·	-28	23	27	·
COc1cc(OC)cc(C(=O)N/N=C/c2ccc(OC)c(COc3ccc(F)cc3)c2)c1	52*	-45	41	-41	26	30	24
CCOC(=O)CSc1nc2cc(C)ccc2cc1C#N	-156	-150	-5	-119	-11	-73	-89
COc1ccc(CCNC(=O)CCS(=O)(=O)Cc2ccccc2C)cc1OC	-5	0	-29	0	1	-9	·
CCCSc1nc2c(c(=O)[nH]c(=O)n2C)n1Cc1ccc(C)cc1	13	28	-5	0	14	36	·
CCN1CCN(C(=O)C2CCN(S(=O)(=O)N3CCC4(CC3)OCCO4)CC2)CC1	0	0	-25	3	-15	24	·
C=CCn1c(O)c(N=NC(=S)Nc2ccc(OC)c(Cl)c2)c2ccccc21	-4	?	-26	-36	23	34	·
Cc1cccc(N2CCCC2=Nc2ccc(Br)cc2C#N)c1	62*	5	-16	6	2	20	9
O=C(Nc1ccc(N2CCN(Cc3ccccc3F)CC2)cc1)c1ccccc1[N+](=O)[O-]	11	20	-5	4	11	23	·
CN(C)CCCOC(=O)COc1ccc(Br)cc1	3	11	-36	3	4	13	·
CC(=O)c1ccc(Nc2ccc(-c3ccccc3F)nn2)cc1	-161	-172	-175	-182	-167	-222	-121
Cc1ccc(NC(=O)c2noc3c2CCCCC3)cc1	-193	-117	-145	-220	-56	-96	-79
COc1cc(SC)ccc1C(=O)Nc1cccc(C)n1	-153	-88	-122	-153	-83	-158	-69
Oc1cccc(/C=N/N=C/c2cccc(O)c2O)c1O	81*	-70	-39	-191	16	13	-21
Cc1ccc2c(c1)N(CC(=O)NCCC1=CCCCC1)C(=O)c1cccnc1O2	6	10	15	20	-1	-32	·
OC(CN1C2=NCCN2c2ccccc21)c1ccc2c(c1)OCO2 (stereo not given)	63*	22	-12	-1	2	-7	12
Cc1cccc(N(CC(=O)NC(C)(C)C)C(=O)CCC(=O)Nc2nccs2)c1	5	-10	-24	5	-12	9	·
O=S(=O)(c1ccccc1)N1CCN(Cc2ccc(Cl)cc2)CC1	-9	9	-23	-11	9	-8	·
c1ccc(-c2cc3c(ccc4nonc43)nn2)cc1	-22	-96	20	-47	-24	-31	·
SMILES	Jurkat NFkB inh	aSyn UTR inh	KLF5 inh	697 NFkB inh	Gli-Sufu block	Mdm2-MdmX inh	Jurkat NFkB conf
Cc1cc(-c2ccc(C(C)C)c(S(=O)(=O)N3CCN(c4ccccc4)CC3)c2)on1	53*	?	50	-53	40	49	47*
Cc1ccc(NC(=S)Nn2cnnc2)c(C)c1	5	12	-22	21	·	5	·
O=C(NNC(=O)C1CCC1)c1ccc(Br)cc1	-16	-11	·	-12	6	-10	·
COc1ccccc1-c1c(-c2ccc(OCC(=O)NN)cc2O)n[nH]c1C(F)(F)F	5	-2	-5	-41	20	-19	·
O=P(CCCO)(Cc1ccccc1)Cc1ccccc1	4	-4	-5	1	1	-4	·
COC(=O)C(C)Sc1nc2c(cnn2-c2ccccc2)c(=O)[nH]1 (stereo not given)	4	17	-18	-6	2	9	·
CC(=O)Nc1ccc(/C(C)=N/Nc2nc(N3CCOCC3)nc(N3CCOCC3)n2)cc1	-15	-38	-21	-42	0	-23	·
COc1ccccc1C(=O)NCCC(=O)NNC(=O)c1ccccc1O	-3	5	·	6	0	5	·
COCCNC(=O)C1CCCN(S(=O)(=O)c2cccc3nsnc23)C1 (stereo not given)	12	17	-12	9	42	7	·
COc1cccc(-c2cc(C(=O)Nc3cc(C)n(Cc4ccc(Cl)cc4)n3)no2)c1	61*	16	-2	28	-3	31	42
Cc1nn(CC(=O)Nc2nnc(C(C)C)s2)c(=O)c2ccccc12	16	3	-21	-2	-2	-6	·
Cn1c(=O)c2sccc2n(Cc2cccc(Br)c2)c1=O	8	16	-37	-38	23	5	·
Brc1ccc2c(c1)C(C1=NCCN1)c1ccccc1CS2 (stereo not given)	60*	42	59	1	19	48	56*
CCOC(=O)C(Cc1ccccc1)NC(=O)Cn1nnc(-c2ccc(SC)cc2)n1 (stereo not given)	-9	-6	-1	-8	-2	-10	·
NC(=O)C1=C[C@@H](C2CCCCC2)C[C@@H](OCCCCO)O1	9	4	-22	-8	7	3	·
COc1ccc(OCc2cc(/C=N\NC(=O)c3ccccc3)ccc2OC)cc1	54*	-53	4	-25	-2	50	18
CN(CC(=O)Nc1ccccc1C(=O)NC1CC1)Cc1ccco1	-8	·	·	-11	-9	7	·
Brc1ccc2nc(-c3c[nH]c4ccccc34)cn2c1	-152	-164	-151	-145	-77	-268	-54
CC(C)Nc1nc(NC(C)(C)C)nc(Oc2ccc(=O)n(C)n2)n1	3	2	-9	31	11	37	·
c1ccc(-c2nc3nc4ccccc4nc3n2Cc2ccco2)cc1	-82	-106	-33	-164	7	-37	·
COc1ccc(NC(=O)CS(=O)CC(=O)Nc2cccc3cccnc23)cc1 (stereo not given)	20	29	-9	8	3	-20	·

High-throughput results as filed in PubChem BioAssay.
